Data from PubChem BioAssay AID463082 (The Scripps Research Institute Molecular Screening Center, 2010).
Screen size: about 330,000 compounds; about 4,900 (1.5%) were called active.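 How the source made its calls: active means inhibition above the mean inhibition across the screen plus 3 SD (cut at about 25% in these data); inactive means the rest.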 Many of the other results were omitted from the sample, so actives are more common in it than they were.

Target: Platelet-activating factor acetylhydrolase (Homo sapiens) (UniProt Q13093)
Sequence (Q13093 whole entry, looked up): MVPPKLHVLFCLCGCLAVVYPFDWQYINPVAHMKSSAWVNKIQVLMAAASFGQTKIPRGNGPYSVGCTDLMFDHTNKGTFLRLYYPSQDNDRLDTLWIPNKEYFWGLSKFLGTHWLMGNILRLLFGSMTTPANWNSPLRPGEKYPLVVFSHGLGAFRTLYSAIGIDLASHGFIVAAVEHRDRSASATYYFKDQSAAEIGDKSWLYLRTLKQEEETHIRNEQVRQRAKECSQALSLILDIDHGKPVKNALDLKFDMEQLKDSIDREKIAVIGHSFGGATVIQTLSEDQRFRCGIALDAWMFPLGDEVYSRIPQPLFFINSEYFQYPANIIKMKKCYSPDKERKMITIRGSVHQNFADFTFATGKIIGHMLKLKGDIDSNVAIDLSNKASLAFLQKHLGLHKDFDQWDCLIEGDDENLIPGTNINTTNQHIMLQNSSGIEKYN
Assay: pPAFAH enzyme inhibitors, primary screen, biochemical, fluorescence polarization, human (AID 463082);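 further: inhibitors block binding of the rhodamine activity-based probe so polarization drops; 0% = enzyme with DMSO and 100% = wells lacking pPAFAH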
Details: recombinant pPAFAH, FP-rhodamine probe fluorescence polarization; at 3.39 µM; active compounds read high

inhibition, inactive:
Cc1ccc(-n2nc3ccc(NC(=O)/C=C/c4ccco4)cc3n2)cc1C -3.71%
COc1cc(OC)cc(C(=O)NNC(=O)Cc2cccs2)c1 19.8%
Cc1ccc(N(C(=O)CNC(=O)c2ccco2)C(C(=O)NC2CCCC2)c2ccncc2)cc1 (stereo not drawn) 3.58%
COCCn1c(SC(C)C(=O)NC2CC2)nnc1-c1cccc(C)c1 (stereo not drawn) -1.49%
Cc1ccc(-c2nc(SCC(=O)Nc3ccccc3OC(F)F)c3c(C)c(C(=O)O)sc3n2)cc1 1.04%
Cc1cccc(C)c1Nc1nnc(SCC(=O)NCCCN2CCCC2=O)s1 1.62%
Cc1ccc(C(=O)NC23CC4CC(CC(C4)C2)C3)c(Cl)c1 5.48%
CC(=O)c1ccc(S(=O)(=O)NCCC(=O)N2CCN(c3ccccn3)CC2)cc1 -1.99%
CCOC(=O)c1c(C)oc2ccc(OCC(=O)N(CC)CC)cc12 -9.45%
Cc1cc(=O)n2nc(N3CCCC(C(=O)NCc4cccc(Cl)c4)C3)sc2n1 (stereo not drawn) 1.7%
COc1cccc(NC(=O)NCCN2CCCCC2)c1 3.86%
COC(=O)c1c(C)oc(C)c1S(=O)(=O)NCc1ccc(Cl)cc1 -8.68%
Fc1ccc(-n2c(Cc3ccccc3)nnc2SCc2nc(-c3ccc(Cl)cc3)no2)cc1 8.28%
Cn1c(=O)c2c(nc(N3CCCCCC3)n2CC(O)COc2ccc(Cl)cc2)n(C)c1=O (stereo not drawn) 4.56%
CCOC(=O)c1sc(NC(=O)COc2ncnc3ccccc23)c(C(=O)OCC)c1C 0.72%
O=C(N/N=C/c1c[nH]c2ccccc12)c1cc2ccccc2o1 15.3%
COc1ccc(C(=O)/C=C/c2cccnc2)c(OC)c1 -1.82%
Cc1cc(SCc2c(F)cccc2Cl)nc(=O)[nH]1 1.8%
COc1ccccc1NC1=NC(c2ccc(Cl)cc2)N=C(N)N1 (stereo not drawn) 1.26%
CC(=O)Nc1ccc(S(=O)(=O)Nc2ccc(-c3ccc4nnc(C)n4n3)cc2)cc1 3.56%
CCOC(=O)c1sc(NC(=O)C2CSC3(C)CCC(=O)N23)nc1C (stereo not drawn) 0.96%
O=C(NCCCN1CCCC1=O)c1cccc(S(=O)(=O)NCc2ccccc2)c1 5.61%
Cc1c(S(=O)(=O)NCc2ccccc2)c(=O)n(C)c(=O)n1C 3.56%
Cc1cc(C)c(-c2c(O)c3ccccc3n(C)c2=O)c(C)c1 -0.19%
Cc1cnc(C)c(N2CCN(C(=O)C3CCC(=O)N(CCc4cccc(F)c4)C3)CC2)n1 (stereo not drawn) 4.96%
CCc1ccc(C(CNc2nc(C(F)(F)F)nc3ccccc23)N(C)C)cc1 (stereo not drawn) -1.56%
CC(=O)Nc1ccc(S(=O)(=O)Nc2ccc(N3CCOCC3)c(F)c2)cc1 5.29%
N#CC1=C(N)Oc2cc(O)ccc2C1C1CCCCC1 (stereo not drawn) 2.82%
Cc1ccc(Nc2c(F)c(F)c(F)c(F)c2C(=O)O)c(C)c1 8.5%
Cc1ccc(S(=O)(=O)N2CCN(C(=O)COC(=O)c3c(C)cc(C)cc3C)CC2)c(C)c1 0.75%
C/C(=N/N1CCN(Cc2cccc3ccccc23)CC1)c1cccnc1 -3.57%
CCn1cc(C(=O)NCCC(=O)NCCO)c(=O)c2cc3c(cc21)OCO3 4.78%
Fc1ccccc1/C=C1\CCCC2=C1Nc1ncnn1C2c1ccccc1F (stereo not drawn) 14%
CN(C(=O)CSc1nnc(-c2ccc3c(c2)OCO3)o1)C1CCS(=O)(=O)C1 (stereo not drawn) -3.28%
O=C(O)c1ccc(N/N=C/c2ccc3ncccc3c2)cc1 4.87%
CC(=O)c1sc2nc(SCC(=O)N3CCCCC3)[nH]c(=O)c2c1C 13.1%
C=CCOc1ccc(/C=C/C(=O)OCC(=O)NC2CCCCCC2)cc1 12%
CCOC(=O)C1(Cc2ccc(Cl)cc2)CCN(C(=O)C2=NNC(=O)CC2)CC1 1.54%
Cc1ccsc1C(=O)OCC(=O)NCCc1ccccc1 2.4%
COc1cccc(N2CC(NS(=O)(=O)c3ccc(Cl)cc3)CC2=O)c1 (stereo not drawn) 9.38%
Cc1onc(C(=O)NN)c1-c1csc(COc2ccccc2)n1 -3.91%
COC(=O)CCCC1=CC2=CC(=O)C(C)(OC(=O)c3cccs3)C(=O)C2=CN1CC(C)C (stereo not drawn) 5.09%
CC(C)NC(=O)C(=O)NCCN1CCN(S(=O)(=O)c2ccc(Cl)cc2)CC1 2.1%
Cn1c(CCC(=O)OCC(=O)NCc2ccccc2Cl)nc(=O)c2ccccc21 1.56%
CCCCNC(=O)C(C)N(CCN(C)C)C(=O)CCCN1C(=O)NC(c2ccc(Cl)cc2)C(C(=O)OCc2ccccc2)=C1C (stereo not drawn) 8.55%

inhibition, active:
CCN(CC)C(=O)[C@H]1C[C@H](CC(=O)NCC23CC4CC(CC(C4)C2)C3)C(=O)N2CCc3c([nH]c4cc(CCC(=O)N(C)C)ccc34)[C@]12C 27.5%
Oc1c(Br)cc(/C=N/NC(=S)NCC2CCCO2)cc1Br (stereo not drawn) 35.5%
Cc1ccc(C(=O)O)cc1-c1ccc(/C=C2\SC(=O)N(CC(=O)Nc3ccc4c(c3)OCO4)C2=O)o1 30.2%
Cc1ccccc1-n1c(SCC(=O)Nc2cccc3ccccc23)nc(O)cc1=O 45.7%
Cc1ccsc1C(=O)OCC(=O)Nc1cccc(F)c1 31.5%
COc1ccccc1C(CNC(=O)c1cccc(S(=O)(=O)Nc2ccc(F)cc2)c1)N(C)C (stereo not drawn) 28.3%
Cc1ccc(S(=O)(=O)NCc2csc(C)n2)c(C)c1 57.6%
Clc1ccccc1CSc1nnc(-c2ccco2)c(-c2ccco2)n1 74.6%
O=c1nc2s/c(=C\c3ccco3)c(=O)n2nc1Cc1ccccc1 25.7%
Cc1ccc(-n2c(C)cc(/C=C(\C#N)C(=O)NCC3CCCO3)c2C)cc1 (stereo not drawn) 68.5%
CCN1CC=C2C(C#N)=C(N)C(C#N)(C#N)[C@H](c3ccoc3)[C@H]2C1 25.2%
O=C(COC(=O)Cc1ccc(Br)cc1)Nc1c(F)c(F)c(F)c(F)c1F 32.9%
CC(=O)N1CCN(c2ccc(NCc3ccc(C(C)C)cc3)cc2)CC1 30.8%
